FEN1 inh-1: human FEN1 inhibition | P39748 | Recombinant FEN1 flap cleavage, fluorescence, 15 min | Potency, µM (series often up to 114 µM), for the others: at the highest dose activity change, negative = inhibition, most hits filed as inhibitors | actives 0.35% (n = 390,000) | AID 588795; note: potency is the fitted concentration of half-maximal effect; % is set by controls: 0 for no effect and ±100 for the full control effect; nearly all actives have a fitted effect of over 65% in size
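Read-out was taken twice, immediately and after 15 min, following addition of 50 nM substrate to 10 nM FEN1 that had sat with test compound for 15 min at room temperature. Curves came from a four-parameter Hill model.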
PI5P4Ka inh: blocks human PI5P4K alpha kinase activity. PI5P4Kalpha enzyme, ADP-Glo luminescence, 60 min; active compounds read low. P48426. AID 652105. max response, %. actives 1.2% (n = 330,000); active = max response of -50% or lower; inconclusive = between -30% and -50%; inactive = -30% or higher; note: value at the top dose of about 77 µM; % is set by controls: 0 for no effect and ±100 for the full control effect
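Enzyme plus substrate dispensed, test compounds pinned in, then ATP (5 microM final) added. After 60 min at RT, ADP-Glo reagent 1 for 45 min and reagent 2 for 30 min preceded luminescence imaging.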
VDR inhibitor: inhibitors of human vitamin D receptor | P11473 | VDR-SRC2-3 peptide fluorescence polarization, 2 h | Potency, µM, for the others: max response, negative = inhibition, usual class: inhibitors | actives 0.93% (n = 400,000); note: potency is the fitted concentration of half-maximal effect; % is set by controls: 0 for no effect and ±100 for the full control effect
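FP read-out; VDR + SRC2-3 coactivator peptide; 23 nl compound by pintool; 2 h RT incubation; reagents held at 4 deg C, protected from light.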
WRN helicase inh-1: WRN helicase (human) inhibition; WRN helicase unwinding, fluorescent forked duplex, kinetic; Potency, µM (highest dose often 114 µM), for the others: at the top dose activity change, negative = inhibition, hits mostly inhibitors; actives 0.46% (n = 360,000); note: potency is the fitted concentration of half-maximal effect; % is set by controls: 0 for no effect and ±100 for the full control effect; nearly all actives have a fitted effect of over 55% in size
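WRN at 20 nM final was preincubated with compound for 15 min at room temperature; reaction started with 100 nM forked duplex oligonucleotide carrying fluorophore and quencher plus 2 mM ATP (final). Unwinding followed kinetically by red fluorescence (ex 525/em 598 nm).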
TCR act: activates T cell receptor signaling; primary human leukocytes, anti-CD3, IL-2 HTRF, 48 h; Potency, µM (titrated, usually from 9.22 µM), inactives show at the top dose activation of IL-2 secretion, hits mostly activators; 330,000 tested, under 10 active; note: % of control where 0% means no effect
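1) Mix primary human leukocytes, a-CD3 beads and compound. 2) Incubate 48 hr. 3) Add HTRF IL-2 reagents (a-IL-2-K, a-IL-2-d2).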
PLK1 PBD block: blocks phosphopeptide binding to human PLK1 polo-box domain | P53350 | Plk1 PBD binding of FITC phosphopeptide, fluorescence polarization | Potency, µM, for inactives: max response, negative = inhibition, hits mostly inhibitors | actives 2.8% (n = 360,000); note: potency is the fitted concentration of half-maximal effect; series mostly up to about 57 µM; % is set by controls: 0 for no effect and ±100 for the full control effect; nearly all actives have a fitted effect of over 65% in size
Target sequence (P53350 whole entry, looked up, the tested form may be a part): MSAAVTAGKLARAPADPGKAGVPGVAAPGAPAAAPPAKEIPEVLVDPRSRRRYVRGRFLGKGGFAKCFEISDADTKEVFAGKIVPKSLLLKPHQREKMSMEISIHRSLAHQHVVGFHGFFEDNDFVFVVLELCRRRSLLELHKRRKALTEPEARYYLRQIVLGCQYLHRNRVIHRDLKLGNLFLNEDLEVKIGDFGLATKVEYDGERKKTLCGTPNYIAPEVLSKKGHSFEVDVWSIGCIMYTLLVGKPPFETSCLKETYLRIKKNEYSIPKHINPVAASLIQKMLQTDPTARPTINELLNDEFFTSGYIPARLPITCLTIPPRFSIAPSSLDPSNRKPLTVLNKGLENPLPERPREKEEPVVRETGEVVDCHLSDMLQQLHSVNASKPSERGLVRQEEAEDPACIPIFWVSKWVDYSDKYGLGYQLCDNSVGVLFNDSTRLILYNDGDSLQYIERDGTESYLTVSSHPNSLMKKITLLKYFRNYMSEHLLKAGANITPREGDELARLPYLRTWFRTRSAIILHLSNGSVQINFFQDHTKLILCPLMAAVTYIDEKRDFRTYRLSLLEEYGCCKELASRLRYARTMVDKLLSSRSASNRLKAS
FEN1 inh-2: FEN1 inhibition, cherry-pick retest; shares compounds with FEN1 inh-1; AID 720498; actives 79% (n = 880); FEN1 flap cleavage, TAMRA/BHQ2 fluorogenic DNA substrate; Potency, µM, actives largely listed as inhibitors; note: potency is the fitted concentration of half-maximal effect; nearly all actives have a fitted effect of over 60% in size
WRN helicase inh-2: WRN helicase inhibition, cherry-pick retest. shares compounds with WRN helicase inh-1. WRN helicase DNA unwinding, fluorescence kinetic. Potency, µM (doses to about 57.1 µM), for the others: at the top dose activity, negative = inhibition, most hits filed as inhibitors. actives 63% (n = 610). AID 720497; note: potency is the fitted concentration of half-maximal effect; nearly all actives have a fitted effect of over 65% in size
TO DNA binding: DNA binding via thiazole orange displacement. shares compounds with WRN helicase inh-1. thiazole orange DNA binding displacement, fluorescence. Potency, µM (doses to about 57.1 µM), inactives show at the highest dose activity change, negative = inhibition, actives largely listed as inhibitors. actives 10% (n = 610). AID 720499;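 note: drop in dye fluorescence marks compound binding to DNA; potency is the fitted concentration of half-maximal effect; % is set by controls: 0 for no effect and ±100 for the full control effect; nearly all actives have a fitted effect of over 60% in size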
BLM helicase inh: BLM helicase inhibition, WRN selectivity check. AID 720503. Potency, µM (doses to about 57.1 µM), without a hit: top-dose activity change, negative = inhibition, most hits filed as inhibitors. actives 60% (n = 610). Recombinant BLM helicase DNA unwinding, red fluorescence. shares compounds with WRN helicase inh-1; note: potency is the fitted concentration of half-maximal effect; nearly all actives have a fitted effect of over 60% in size
ADP-Glo interf: counter-screen for PI5P4K inhibitors: ADP-Glo detection interference, no enzyme | Potency, µM (highest dose often 76.9 µM), for inactives: at the top dose activity change, negative = inhibition, hits mostly inhibitors | ADP-Glo detection counter-screen, luciferase luminescence, no enzyme | shares compounds with PI5P4Ka inh | 1,100 tested, under 10 active
TbPYK inh: Trypanosoma brucei pyruvate kinase inhibition, cherry-pick confirmation | shares compounds with PLK1 PBD block | recombinant TbPYK, Kinase-Glo ATP luminescence | Potency, µM (highest dose often 76.9 µM), for inactives: top-dose activity change, negative = inhibition, usual class: inhibitors | actives 67% (n = 890) | AID 720569; note: potency is the fitted concentration of half-maximal effect; % is set by controls: 0 for no effect and ±100 for the full control effect; nearly all actives have a fitted effect of over 70% in size
TbPYK orthogonal: TbPYK inhibition, orthogonal confirmation | actives 62% (n = 890) | recombinant TbPYK, ADP-Glo luminescence, 60 min | Potency, µM (highest dose often 76.9 µM), for the others: top-dose activity change, negative = inhibition, actives largely listed as inhibitors | AID 720584 | shares compounds with PLK1 PBD block; note: potency is the fitted concentration of half-maximal effect; % is set by controls: 0 for no effect and ±100 for the full control effect; nearly all actives have a fitted effect of over 75% in size
* marks the source's active call; other numbers are inactive results; ? = inconclusive; . = not tested or not shown; [ ] = remark or other dose. Rows were chosen to be rich in hits. Some 3.7% of all compounds tested hit in one or more screens of this group. Unless noted, calls come from the whole dose curve; as a rule, active = well fitted curve in the direction sought with a large enough effect; inconclusive = small, poorly fitted or top-dose-only effect, or another doubt; inactive = no such curve, though single readings can be large; an effect the other way counts as inactive or inconclusive.

SMILES	FEN1 inh-1	PI5P4Ka inh	VDR inhibitor	WRN helicase inh-1	TCR act	PLK1 PBD block	WRN helicase inh-2	TO DNA binding	BLM helicase inh	others
COc1ccc(OC)c(NC(=O)COC(=O)CCc2nc3ccccc3c(=O)[nH]2)c1	6%	-6	-21%	?	-1%	-10%	?	-13%	?
CC1=C(C(=O)Nc2ccccc2)C(c2ccc[nH]2)n2ncnc2N1 (stereo unspecified)	?	.	4%	.	.	.	7.6µM*	?	1.1µM*	FEN1 inh-2=76*
Cc1cc(F)ccc1S(=O)(=O)Nc1ccc2c(c1)CCCN2C(=O)c1cccs1	1%	.	0%	.	.	.	.	.	.
Cc1c2cnn(CC(=O)Nc3c(F)c(F)cc(F)c3F)c(=O)c2c(C)n1Cc1ccccc1F	79µM*	-56*	17%	?	-2%	?	19µM*	27%	3.8µM*	ADP-Glo interf=4%
COc1ccc(CNC(=O)COC(=O)c2cc(-c3ccc(Cl)s3)nc3ccccc23)cc1	40%	9	-9%	-11%	11%	3%	.	.	.
O=C1C=C(NCCc2cc(Br)c(O)c(Br)c2)C(=O)c2ncccc21	45µM*	-74*	32µM*	25µM*	-3%	2.7µM*	22µM*	?	19µM*	FEN1 inh-2=60*;TbPYK inh=11µM*;TbPYK orthogonal=16µM*
CC(C)(C)c1ccc(C(=O)N/C(=C\c2ccco2)C(=O)Nc2ccccc2C(=O)O)cc1	3%	?	-17%	-31%	-3%	-19%	.	.	.	TbPYK inh=?;TbPYK orthogonal=-26%
CCCn1c(SCC(=O)N2CCCc3ccccc32)nc2c1c(=O)n(C)c(=O)n2C	1%	.	22%	10%	2%	1%	.	.	.
Cc1cc(=O)c2c(o1)C(=O)c1occc1C2=O	50µM*	?	?	25µM*	-3%	?	24µM*	-24%	?	FEN1 inh-2=?;TbPYK inh=2.5µM*;TbPYK orthogonal=?
O=C(Nc1ncccc1O)c1c(O)c2ccccc2[nH]c1=O	?	6	-4%	-24%[11.6 µM]	-3%	2%	.	.	.	FEN1 inh-2=?
COCCN(C(=O)c1cc2c(s1)CCCCC2)c1c(N)n(Cc2ccccc2)c(=O)[nH]c1=O	2%	1	-16%	-9%	-4%	-6%	.	.	.
CCN(CC(=O)Nc1c(F)cccc1F)C(=O)/C=C/c1ccc2ccccc2n1	50µM*	-100*	-6%	22µM*	6%	13µM*	19µM*	?	3.8µM*	FEN1 inh-2=76*
CCn1c(CSc2n[nH]c(N)n2)nc2cc(C(=O)O)ccc21	-32%	-11	?	89µM*	5%	-14%	24µM*	2%	24µM*
Cc1ccc(C)c(NC(=O)CN(C)C(=O)c2cccc(-n3cccc3)c2)c1	-18%	-60*	-9%	50µM*	-4%	?	22µM*	-2%	11µM*	ADP-Glo interf=-1%
CC(O)(c1ccccc1)c1nc(-c2ccncc2)cs1 (stereo unspecified)	.	-2	.	?	.	-14%	?	-27%	?
CC(=O)N/C(=C/c1ccccc1)c1ccncc1	15%	.	.	.	.	.	.	.	.
O=C(CSc1cccc[n+]1[O-])c1cc(Cl)ccc1Cl	5%	-7	-13%	3%	2%	-7%	.	.	.
Cc1ccc(S(=O)(=O)c2nc(-c3ccco3)oc2SC(C)c2ccccc2)cc1 (stereo unspecified)	-17%	.	-5%	.	.	.	.	.	.
CC1=C(c2ccc(Cl)cc2)S(=O)(=O)N=C1N1CCN(c2cccc(C)c2)C(C)C1 (stereo unspecified)	-2%	.	5%	.	.	.	.	.	.
O=C(O)c1ccc2nc(-c3ccco3)c(-c3ccco3)nc2c1	35µM*	?	?	?	3%	12µM*	4.3µM*	3.8µM*	12µM*	FEN1 inh-2=15*;TbPYK inh=14µM*;TbPYK orthogonal=16µM*
O=S(=O)(O)c1cc(O)c(N=Nc2ccc(O)cc2O)c2ccccc12	35µM*	-78*	52%	40µM*	0%	?	.	.	.	FEN1 inh-2=85*;TbPYK inh=11µM*;TbPYK orthogonal=?
COc1cccc(NS(=O)(=O)c2ccc3c(c2)C2C=CCC2C(c2ccc(C(=O)O)cc2)N3)c1 (stereo unspecified)	35µM*	-66*	?	45µM*	0%[46.1 µM]	?	.	.	.	FEN1 inh-2=30*;ADP-Glo interf=-8%
CCn1c(C)nc2cc(C(=O)NNC(=O)c3ccc(C)cc3)ccc21	-6%	0	-7%	0%	-3%	2%	.	.	.	TbPYK inh=?;TbPYK orthogonal=?
COc1cc(/C=C2\CC/C(=C\c3cc(OC)c(O)c(OC)c3)C2=O)cc(OC)c1O	6.3µM*	?	-14%	11µM*	0%[46.1 µM]	4.7µM*	3.4µM*	6.1µM*	5.4µM*	FEN1 inh-2=8.5*
O=C(Nc1cc(Cl)cc(Cl)c1)c1ccc(F)c(S(=O)(=O)N2CCc3ccccc32)c1	-5%	.	-5%	.	.	.	.	.	.
COc1ccccc1Nc1ccc2c(O)cc(S(=O)(=O)O)cc2c1	22µM*	-102*	?	-113%	1%	11µM*	6.1µM*	?	5.4µM*	FEN1 inh-2=67*;ADP-Glo interf=2%
CN(C)C(CNC(=O)c1cc(-c2ccco2)nc2ccccc12)c1ccccc1 (stereo unspecified)	?	-54*	19%	?	-3%	?	.	.	.	FEN1 inh-2=?;ADP-Glo interf=-1%
CCS(=O)(=O)Nc1ccc(C2=NN(C(=O)c3ccco3)C(c3cccc(F)c3)C2)cc1 (stereo unspecified)	0%	-29	-4%	2%	-10%	-3%	.	.	.
O=S(=O)(O)c1cc(O)c2cc(Nc3ccccc3)ccc2c1	50µM*	-69*	?	11µM*	0%	19µM*	.	.	.	FEN1 inh-2=85*;ADP-Glo interf=-6%

Screening results as filed in PubChem BioAssay.
